# Data as given in the supplement of paper PMC8728848.
# This excerpt belongs to a sample that is enriched for the strongest signals.
# B1: rEtpA (Escherichia coli) (protein)
# chain: MNRIYKLKFDKRRNELVVVSEITTGVGNAKATGSVEGEKSPRRGVRAMALSLLSGMMIMAHPAMSANLPTGGQIVAGSGSIQTPSGNQMNIHQNSQNMVANWNSFDIGKGNTVQFDQPSSSAVALNRVVGGGESQIMGNLKANGQVFLVNPNGVLFGEGASVSTSGFVASTRDIKNDDFMNRRYTFSGGQKAGAAIVNQGELTTNAGGYIVLAADRVSNSGTIRTPGGKTVLAASERITLQLDNGGLMSVQVTGDVVNALVENRGLVSARDGQVYLTALGRGMLMNTVLNVSGVVEASGMHRQDGNIVLDGGDSGVVHLSGTLQADNASGQGGKVVVQGKNILLDKGSNITATGGQGGGEVYVGGGWQGKDSNIRNADKVVMQGGARIDVSATQQGNGGTAVLWSDSYTNFHGQISAKGGETGGNGGRVETSSHGNLQAFGTVSASAKKGKAGNWLLDSADITIVNGSNVSKTETTQSPPHTQFAPTAAGSAVSNTSINNRLNNGTSVTILTHRTRTGTAQGGNITVNAAINKSNGSDVNLTLQAGGNITVNNSITSTEGKLNVNLSGARTSNGSITISNNANITTNGGDITVGTTNTSNRVNISINNTTLNASNGNIQLTGTGTDSGILFAGNNRLTASNIALTGNSTSGNAINLTGTATLNATNNITLTGSSTSGNAINLKGNNTLTASNITLTGESTSGNAINLTDTTGTTTLNATNNITMQGTRVQIKHSNITAGNFALNATVAGSEISNTTLTATNNINLAAKTNSASSGVYLKDARITSTNGSITANGTATANGKATHLDGNVTLNASNGRIKLTGNGHGSASGILFAGNNRLTASNIALTGNSTSGNAINLTGTATLNATNDITLTGSSTSGNAINLTGTATLNATNNITLTGSSTSGNAINLKGNNTLTASNITLTGESTSGNAINLTDTTGTTTLNATNNITMQGTRVQIKHSNITAGNFALNATVAGSEISNTTLTATNNINLAAKTNSASSGVYLKDARITSTNGSITANGTATANGKATHLDGNVTLNASNGRIKLTGNGHGSASGILFAGNNRLTASNIALTGNSTSGNAINLTGTATLNATNDITLTGSSTSGNAINLTGTATLNATNNITLTGSSTSGNAINLKGNNTLTASNITLTGESTSGNAINLTDTTGTTTLNATNNITMQGTRVQIKHSNITAGNFALNATVAGSEISNTTLTATNNINLAAKTNSASSGVYLKDARITSTNGSITANGTATANGKATHLDGNVTLNASNGRIKLTGNGHGSASGILFAGNNRLTASNIALTGNSTSGNAINLTGTATLNATNDITLTGSSTSGNAINLTGTATLNATNNITLTGSSTSGNAINLKGNNTLTASNITLTGESTSGNAINLTDTTGTTTLNATNNITMQGTRVQIKHSNITAGNFALNATVAGSEISNTTLTATNNINLAAKTNSASSGVYLKDARITSTNGSITTNGTATANGKATHLDGNVTLNASNGRIKLTGNGHGSASGILFAGNNRLTASNIALTGNSTSGNAINLTGTATLNATNDITLTGSSTSGNAINLTGTATLNATNNITLTGSSTSGNAINLKGNNTLTASNITLTGESTSGNAINLTDTTGTTTLNATNNITMQGTRVQIKHSNITAGNFALNATVAGSEISNTTLTATNNINLAAKTNSASSGVYLKDARITSTNGSITANGTAPANDNATYLDGNVTLNASNGSIKLTGNGNGSTSGILFAGNNTLTASNITLTGNSEVYWQKLGPEQKLISEEDLNSAVDHHHHHH
# How the values were obtained:
# Assay in all cases: glycan array binding signal (z-score within array); higher = stronger binding
# Conditions in all cases: glycan notation: IUPAC condensed, linker removed
# [1] = molecular target: Fuc(a1-2)Gal(b1-3)GlcNAc(b1-3)[Gal(b1-4)GlcNAc(b1-6)]Gal(b1-4)Glc
# Procedure, shortened: (§1)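 Glycan array binding is given as a within-array Z-score, which can be read as non-binding when negative. The arrays, 3228 of them, came from the Consortium for Functional Glycomics database and were retained only where the protein sequence was available. Z-scores were averaged across arrays of the same protein sequence at different concentrations or buffers and across linkers.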
# [2] = molecular target: Fuc(a1-2)Gal(b1-4)[Fuc(a1-3)]GlcNAc(b1-2)[Fuc(a1-2)Gal(b1-4)[Fuc(a1-3)]GlcNAc(b1-4)]Man(a1-3)[Fuc(a1-2)Gal(b1-4)[Fuc(a1-3)]GlcNAc(b1-2)Man(a1-6)]Man(b1-4)GlcNAc(b1-4)GlcNAc
# Procedure, shortened: as §1
# [3] = molecular target: Fuc(a1-2)[Gal(a1-3)]Gal(b1-3)GalNAc
# Procedure, shortened: as §1
# [4] = molecular target: Fuc(a1-2)[Gal(a1-3)]Gal(b1-3)GalNAc(b1-3)Gal(a1-4)Gal(b1-4)Glc
# Procedure, shortened: as §1
# [5] = molecular target: Fuc(a1-2)[GalNAc(a1-3)]Gal(b1-3)GlcNAc(b1-2)Man(a1-3)[Fuc(a1-2)[GalNAc(a1-3)]Gal(b1-3)GlcNAc(b1-2)Man(a1-6)]Man(b1-4)GlcNAc(b1-4)GlcNAc
# Procedure, shortened: as §1
# [6] = molecular target: Fuc(a1-2)[GalNAc(a1-3)]Gal(b1-4)GlcNAc(b1-2)Man(a1-3)[Fuc(a1-2)[GalNAc(a1-3)]Gal(b1-4)GlcNAc(b1-2)Man(a1-6)]Man(b1-4)GlcNAc(b1-4)GlcNAc
# Procedure, shortened: as §1
# [7] = molecular target: Fuc(a1-3)[Gal(b1-4)]GlcNAc(b1-3)GalNAc
# Procedure, shortened: as §1
# [8] = molecular target: Fuc(a1-3)[Gal(b1-4)]GlcNAc(b1-6)GalNAc
# Procedure, shortened: as §1
# [9] = molecular target: Fuc(a1-3)[Gal3S(b1-4)]GlcNAc
# Procedure, shortened: as §1
# [10] = molecular target: Fuc(a1-4)GlcNAc
# Procedure, shortened: as §1
# [11] = molecular target: Gal(a1-2)Gal
# Procedure, shortened: as §1
# [12] = molecular target: Gal(a1-3)Gal
# Procedure, shortened: as §1
# [13] = molecular target: Gal(a1-3)Gal(b1-3)GlcNAc
# Procedure, shortened: as §1
# [14] = molecular target: Gal(a1-3)Gal(b1-3)GlcNAc(b1-2)Man(a1-3)[Gal(a1-3)Gal(b1-3)GlcNAc(b1-2)Man(a1-6)]Man(b1-4)GlcNAc(b1-4)GlcNAc
# Procedure, shortened: as §1
# [15] = molecular target: Gal(a1-3)Gal(b1-4)Glc
# Procedure, shortened: as §1
# [16] = molecular target: Gal(b1-3)GalNAc(b1-4)Gal(b1-4)Glc
# Procedure, shortened: as §1
# [17] = molecular target: Gal(b1-3)GlcNAc(b1-3)Gal(b1-4)GlcNAc
# Procedure, shortened: as §1
# [18] = molecular target: Gal(b1-4)GlcNAc(b1-2)Man(a1-3)[GlcNAc(b1-2)Man(a1-6)]Man(b1-4)GlcNAc(b1-4)GlcNAc
# Procedure, shortened: as §1
# [19] = molecular target: Gal(b1-4)GlcNAc(b1-2)Man(a1-3)[GlcNAc(b1-4)][Gal(b1-4)GlcNAc(b1-2)Man(a1-6)]Man(b1-4)GlcNAc(b1-4)GlcNAc
# Procedure, shortened: as §1
# [20] = molecular target: Gal(b1-4)GlcNAc(b1-2)Man(a1-6)Man(b1-4)GlcNAc(b1-4)GlcNAc
# Procedure, shortened: as §1
# [21] = molecular target: Gal(b1-4)GlcNAc(b1-2)Man(a1-6)[Man(a1-3)]Man(b1-4)GlcNAc(b1-4)GlcNAc
# Procedure, shortened: as §1
# [22] = molecular target: Gal(b1-4)GlcNAc(b1-2)[Gal(b1-4)GlcNAc(b1-6)]Man(a1-6)[GlcNAc(b1-4)][Gal(b1-4)GlcNAc(b1-2)Man(a1-3)]Man(b1-4)GlcNAc(b1-4)GlcNAc
# Procedure, shortened: as §1
# [23] = molecular target: Gal(b1-4)GlcNAc(b1-3)Gal(b1-4)GlcNAc(b1-2)[Gal(b1-4)GlcNAc(b1-3)Gal(b1-4)GlcNAc(b1-6)]Man(a1-6)[Gal(b1-4)GlcNAc(b1-3)Gal(b1-4)GlcNAc(b1-2)Man(a1-3)]Man(b1-4)GlcNAc(b1-4)GlcNAc
# Procedure, shortened: as §1
# [24] = molecular target: Gal(b1-4)GlcNAc(b1-3)Gal(b1-4)GlcNAc(b1-2)[Gal(b1-4)GlcNAc(b1-3)Gal(b1-4)GlcNAc(b1-6)]Man(a1-6)[Gal(b1-4)GlcNAc(b1-3)Gal(b1-4)GlcNAc(b1-2)Man(a1-3)]Man(b1-4)GlcNAc(b1-4)[Fuc(a1-6)]GlcNAc
# Procedure, shortened: as §1
# [25] = molecular target: Gal(b1-4)GlcNAc(b1-3)Gal(b1-4)GlcNAc(b1-3)Gal(b1-4)GlcNAc(b1-3)Gal(b1-4)GlcNAc(b1-3)Gal(b1-4)GlcNAc(b1-2)[Gal(b1-4)GlcNAc(b1-3)Gal(b1-4)GlcNAc(b1-3)Gal(b1-4)GlcNAc(b1-3)Gal(b1-4)GlcNAc(b1-3)Gal(b1-4)GlcNAc(b1-6)]Man(a1-6)[Gal(b1-4)GlcNAc(b1-3)Gal(b1-4)GlcNAc(b1-3)Gal(b1-4)GlcNAc(b1-3)Gal(b1-4)GlcNAc(b1-3)Gal(b1-4)GlcNAc(b1-2)Man(a1-3)]Man(b1-4)GlcNAc(b1-4)[Fuc(a1-6)]GlcNAc
# Procedure, shortened: as §1
# [26] = molecular target: Gal3S(b1-4)[Fuc(a1-3)]GlcNAc
# Procedure, shortened: as §1
binder,measurement,setting,value
B1,glycan array binding signal (z-score),[1],-0.058
same,glycan array binding signal (z-score),[2],-0.225
same,glycan array binding signal (z-score),[3],0.413
same,glycan array binding signal (z-score),[4],-0.241
same,glycan array binding signal (z-score),[5],-0.328
same,glycan array binding signal (z-score),[6],-0.09
same,glycan array binding signal (z-score),[7],-0.358
same,glycan array binding signal (z-score),[8],-0.192
same,glycan array binding signal (z-score),[9],-0.102
same,glycan array binding signal (z-score),[10],2.8
same,glycan array binding signal (z-score),[11],0.054
same,glycan array binding signal (z-score),[12],2.11
same,glycan array binding signal (z-score),[13],1.87
same,glycan array binding signal (z-score),[14],0.182
same,glycan array binding signal (z-score),[15],-0.179
same,glycan array binding signal (z-score),[16],-0.272
same,glycan array binding signal (z-score),[17],-0.457
same,glycan array binding signal (z-score),[18],-0.408
same,glycan array binding signal (z-score),[19],-0.274
same,glycan array binding signal (z-score),[20],-0.376
same,glycan array binding signal (z-score),[21],0.021
same,glycan array binding signal (z-score),[22],-0.309
same,glycan array binding signal (z-score),[23],-0.106
same,glycan array binding signal (z-score),[24],-0.356
same,glycan array binding signal (z-score),[25],-0.351
same,glycan array binding signal (z-score),[26],-0.202
